Values without a mark were called inactive. For some of these results: Entries with a potency or affinity are not part of this list. Active and inactive are the calls of the source. Unless noted, how the calls were made is not given here.
Tests used:
[1] = human hepatoma cell viability loss – ATP luminescence, cytotoxicity control for P. falciparum antimalarial project, primary screen (AID 2303;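 active means inhibition above 50%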;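 further: 0% = DMSO wells and 100% = digitonin-killed cells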); conditions: HepG2 viability, 24-48 h, at 10 µM, hits give high values
[2] = biological target: L-lactate dehydrogenase (Plasmodium falciparum (isolate CDC / Honduras)) (UniProt Q27743); experiment: PfLDH activity inhibition – cell lysate, 3D7 strain, counter-screen for P. falciparum growth inhibition project (AID 2304);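 further: 0% = vehicle and 100% = reference inhibitor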; conditions: P. falciparum 3D7 crude extract, LDH APAD/NBT absorbance; at 2 µM; hits give high values
[3] = inhibition of 3D7 malaria parasite growth – strain 3D7 (AID 2306);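 further: 0% = DMSO wells and 100% = chloroquine plus artemisinin control wells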; conditions: P. falciparum 3D7 erythrocytic growth, LDH absorbance, 72 h; at 2 µM; hits give high values
[4] = biological target: Calcium-dependent protein kinase 1 (Plasmodium falciparum (isolate 3D7)) (UniProt P62344); experiment: PfCDPK1 kinase inhibitors, biochemical, TCAMS library (AID 1159585; cut-off not given, nearly all actives have IC50 up to about 0.98 µM;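 further: inhibitors leave more ATP so luminescence rises with inhibition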); conditions: recombinant PfCDPK1, Kinase-Glo ATP depletion luminescence
[5] = biological target: Plasmodium falciparum protein kinase 6 (PK6, PF3D7_1337100) (UniProt Q8IDW1); experiment: PfPK6 kinase inhibitors, biochemical, TCAMS library (AID 1159586); conditions: recombinant PfPK6, Kinase-Glo ATP depletion luminescence
[6] = biological target: Protein kinase 7 (PK7), Plasmodium falciparum 3D7 (PF3D7_0213400) (UniProt Q7YTF7); experiment: inhibition of Plasmodium PK7 catalytic activity – biochemical, TCAMS antimalarial set, Kinase-Glo luminescence (AID 1159587); conditions: recombinant PfPK7, Kinase-Glo ATP depletion luminescence
[7] = biological target: Calcium-dependent protein kinase 4 (Plasmodium falciparum (isolate 3D7)) (UniProt Q8IBS5); experiment: PfCDPK4 kinase inhibitors, biochemical, TCAMS library (AID 1159588; cut-off not given, nearly all actives have IC50 up to about 0.91 µM); conditions: recombinant PfCDPK4, Kinase-Glo ATP depletion luminescence
[8] = antimalarial activity against Dd2 strain (AID 2302;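 active means growth inhibition above 50% at the single 2 µM test dose, taken to imply half-maximal potency below 2 µM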;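 further: 0% = DMSO untreated growth and 100% = chloroquine plus artemisinin killed control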); conditions: P. falciparum Dd2 in RBCs, LDH growth readout, 72 h; at 2 µM; hits give high values

Chain of Protein kinase 7 (PK7), Plasmodium falciparum 3D7 (PF3D7_0213400) (Q7YTF7 1-343): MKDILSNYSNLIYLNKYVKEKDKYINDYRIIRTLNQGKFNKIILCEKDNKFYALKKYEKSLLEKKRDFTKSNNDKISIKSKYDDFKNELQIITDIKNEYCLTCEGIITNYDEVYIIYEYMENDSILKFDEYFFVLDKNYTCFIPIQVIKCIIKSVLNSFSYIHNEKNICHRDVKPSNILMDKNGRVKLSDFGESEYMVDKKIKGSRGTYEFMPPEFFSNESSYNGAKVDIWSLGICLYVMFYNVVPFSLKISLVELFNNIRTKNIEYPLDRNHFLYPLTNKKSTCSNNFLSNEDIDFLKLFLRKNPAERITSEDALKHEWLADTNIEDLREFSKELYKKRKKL
Chain of Calcium-dependent protein kinase 4 (Plasmodium falciparum (isolate 3D7)) (Q8IBS5 whole entry, looked up): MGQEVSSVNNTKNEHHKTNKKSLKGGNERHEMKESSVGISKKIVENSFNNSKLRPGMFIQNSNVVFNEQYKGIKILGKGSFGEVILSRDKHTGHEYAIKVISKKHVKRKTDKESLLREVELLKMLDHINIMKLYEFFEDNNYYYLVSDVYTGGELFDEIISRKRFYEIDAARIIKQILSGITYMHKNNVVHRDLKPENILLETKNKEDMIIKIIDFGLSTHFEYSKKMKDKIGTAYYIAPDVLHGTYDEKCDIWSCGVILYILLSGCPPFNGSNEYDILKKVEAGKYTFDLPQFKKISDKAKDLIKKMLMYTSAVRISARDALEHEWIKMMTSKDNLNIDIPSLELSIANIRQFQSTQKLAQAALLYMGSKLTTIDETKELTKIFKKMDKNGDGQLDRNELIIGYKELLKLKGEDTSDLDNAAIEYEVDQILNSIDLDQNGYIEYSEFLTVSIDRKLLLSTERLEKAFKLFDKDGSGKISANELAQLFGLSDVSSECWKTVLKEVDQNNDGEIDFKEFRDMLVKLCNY
Chain of L-lactate dehydrogenase (Plasmodium falciparum (isolate CDC / Honduras)) (Q27743 whole entry, looked up): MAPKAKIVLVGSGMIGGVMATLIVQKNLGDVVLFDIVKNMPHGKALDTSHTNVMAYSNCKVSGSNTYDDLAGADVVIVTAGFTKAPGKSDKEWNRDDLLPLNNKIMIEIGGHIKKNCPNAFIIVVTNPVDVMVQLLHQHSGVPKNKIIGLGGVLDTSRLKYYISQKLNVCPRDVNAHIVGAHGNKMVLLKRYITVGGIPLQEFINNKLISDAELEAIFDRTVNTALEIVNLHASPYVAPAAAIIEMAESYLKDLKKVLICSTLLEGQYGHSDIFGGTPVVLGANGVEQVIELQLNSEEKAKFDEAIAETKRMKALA
Chain of Plasmodium falciparum protein kinase 6 (PK6, PF3D7_1337100) (Q8IDW1 1-305): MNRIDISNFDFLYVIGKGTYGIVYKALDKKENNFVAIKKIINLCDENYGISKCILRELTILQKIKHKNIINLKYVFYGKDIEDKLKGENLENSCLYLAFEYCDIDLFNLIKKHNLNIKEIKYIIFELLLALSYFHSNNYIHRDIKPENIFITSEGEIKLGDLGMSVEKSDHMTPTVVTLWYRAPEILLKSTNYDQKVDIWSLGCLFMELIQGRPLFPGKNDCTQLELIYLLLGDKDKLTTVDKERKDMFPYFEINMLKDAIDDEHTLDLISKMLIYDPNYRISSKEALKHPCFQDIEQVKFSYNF
Chain of Calcium-dependent protein kinase 1 (Plasmodium falciparum (isolate 3D7)) (P62344 whole entry, looked up): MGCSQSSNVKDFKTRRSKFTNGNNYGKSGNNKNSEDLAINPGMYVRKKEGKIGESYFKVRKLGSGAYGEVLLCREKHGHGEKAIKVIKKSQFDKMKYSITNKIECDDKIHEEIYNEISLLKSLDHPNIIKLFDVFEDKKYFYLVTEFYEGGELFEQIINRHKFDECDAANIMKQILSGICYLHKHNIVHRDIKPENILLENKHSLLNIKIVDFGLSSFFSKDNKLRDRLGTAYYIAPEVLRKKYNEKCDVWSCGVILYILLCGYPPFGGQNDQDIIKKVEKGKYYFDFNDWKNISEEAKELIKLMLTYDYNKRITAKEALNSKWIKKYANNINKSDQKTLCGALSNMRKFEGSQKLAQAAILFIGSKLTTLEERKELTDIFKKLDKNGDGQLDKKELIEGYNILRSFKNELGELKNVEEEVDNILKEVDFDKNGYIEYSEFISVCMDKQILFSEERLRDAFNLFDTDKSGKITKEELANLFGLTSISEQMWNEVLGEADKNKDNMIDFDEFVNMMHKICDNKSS

Row | Structure (SMILES) | inhibition [1] | inhibition [2] | growth inhibition [3] | outcome [4] | outcome [5] | outcome [6] | outcome [7] | growth inhibition [8]
1 | COc1ccc(C2CC(c3cccs3)=NN2C(=O)COc2cccc(C(C)=O)c2)cc1OC (centres undefined) | 10% | -2% | 99% (active) | inactive | inactive | inactive | inactive | –
2 | C[C@H]1CN(Cc2ccc(-c3cccc(CNC(=O)c4cccc(C(=O)c5ccc(Cl)c(Cl)c5)c4)c3)s2)CCN1 | 3% | 3% | 99% (active) | inactive | inactive | inactive | inactive | –
3 | CCCCNC(=O)C1CCCN(C(=O)c2ccc(O)c(-c3ccc(Cl)c(Cl)c3)c2)C1 (centres undefined) | 3% | 2% | 83% (active) | inactive | inactive | inactive | inactive | –
4 | C[C@@H]1CN(c2ccc3[nH]cc(Sc4ccc(-c5cccs5)cc4)c3c2)C[C@H](C)N1 | 29% | -4% | 89% (active) | inactive | inactive | inactive | inactive | –
5 | Cc1ccccc1Oc1ccc(Nc2ccnc(Nc3cccc(C(N)=O)c3)n2)cc1C(F)(F)F | 9% | -1% | 81% (active) | inactive | inactive | inactive | inactive | –
6 | O=C(CN1C(=O)CC1S(=O)(=O)Cc1ccco1)NCCCCCCc1ccc(F)cc1 (centres undefined) | -2% | -4% | 95% (active) | inactive | inactive | inactive | inactive | –
7 | CN(C)c1ccc(NC(=O)Nc2ccnc3ccccc23)cc1Br | 21% | 3% | 98% (active) | inactive | inactive | inactive | inactive | –
8 | CCS(=O)(=O)c1ccc(/C(=N/OC)c2ccc[nH]2)cc1 | -6% | -2% | 85% (active) | inactive | inactive | inactive | inactive | –
9 | O=C(c1ccccc1)N1CCC[C@](CCCN2CCN(c3ccccc3O)CC2)(c2ccc(Cl)c(Cl)c2)C1 | 16% | -3% | 80% (active) | inactive | inactive | inactive | inactive | –
10 | O=C(Nc1cccc(Cl)c1)c1cc2ccccc2cc1O | 4% | -8% | 97% (active) | inactive | inactive | inactive | inactive | –
11 | O=C(Nc1cccc(-c2nn3ccccc3c2-c2ccnc(Nc3cccc(F)c3)n2)c1)C1CCCCC1 | 44% | 3% | 85% (active) | inactive | inactive | inactive | inactive | –
12 | O=C(NCCCCN1CCC(c2ccc3c(c2OCCOCCO)CCCC3)CC1)c1ccc(-c2ccc(C(F)(F)F)cc2)cc1 | 44% | -5% | 97% (active) | inactive | inactive | inactive | inactive | –
13 | CO/N=C(\C)c1ccc2c(c1)CCN(CCC1CCC(NC(=O)c3cccc(-c4noc(C)n4)c3)CC1)CC2 (centres undefined) | 42% | -1% | 90% (active) | inactive | inactive | inactive | inactive | –
14 | N=C(N)c1nc2ccccc2s1 | 1% | -1% | 87% (active) | inactive | inactive | inactive | inactive | –
15 | CCN(CC)CCCN(C(=O)Nc1cc(F)cc(F)c1)c1nc(-c2ccc(F)cc2)cs1 | 27% | 0% | 82% (active) | inactive | inactive | inactive | inactive | –
16 | COc1cc(Cc2cnc(N)nc2N)ccc1OCc1csc(-c2ccc(Cl)cc2)n1 | 39% | 2% | 93% (active) | inactive | inactive | inactive | inactive | –
17 | c1ccc2sc(-c3csc(Nc4ccncc4)n3)nc2c1 | -4% | -1% | 86% (active) | inactive | inactive | inactive | inactive | –
18 | Nc1nc2ccc(CNc3ccc(C(=O)N[C@@H](CCC(=O)O)C(=O)O)cc3)cc2c(=O)[nH]1 | 2% | 3% | 96% (active) | inactive | inactive | inactive | inactive | –
19 | CC(C)(C)c1cc(Cl)cc(C(=O)Nc2cc([N+](=O)[O-])ccc2Cl)c1O | 79% (active) | 2% | 91% (active) | inactive | inactive | inactive | inactive | –
20 | Cc1cc(OCCCN2CCC(NC(=O)c3ccc(Br)cc3)C2)c2ccccc2n1 (centres undefined) | 13% | -3% | 85% (active) | inactive | inactive | inactive | inactive | –
21 | CC(Sc1n[nH]c(-c2ccccc2Br)n1)C(=O)Nc1ccc(F)cc1 (centres undefined) | -7% | 1% | 90% (active) | inactive | inactive | inactive | inactive | –
22 | COc1cc2ncnc(Nc3ccc(OC(F)(F)c4ccccc4)cc3)c2cc1OC | 14% | 2% | 91% (active) | inactive | inactive | inactive | inactive | –
23 | CN(C)Cc1ccc(CNC2CCN(Cc3ccccc3Cl)CC2)cc1 | 23% | -3% | 82% (active) | inactive | inactive | inactive | inactive | –
24 | CC(C)CNC(=O)c1ccc(-c2cccc(CN3CCC(N4CCCC4)CC3)c2)nc1 | 4% | -3% | 81% (active) | inactive | inactive | inactive | inactive | –

Row | Structure (SMILES) | inhibition [1] | inhibition [2] | growth inhibition [3] | outcome [4] | outcome [5] | outcome [6] | outcome [7] | growth inhibition [8]
25 | N=C1SC(=Cc2cn[nH]c2-c2ccc(F)cc2)C(=O)N1c1nccs1 | 28% | -3% | 91% (active) | inactive | inactive | inactive | inactive | –
26 | Oc1ccc(CCNCCCCCNCCCc2ccc(Cl)cc2)cc1O | 22% | -3% | 91% (active) | inactive | inactive | inactive | inactive | –
27 | CN1CCC(N2CCN(C(=O)c3cccc(-c4cccc(-c5nc6ccccc6[nH]5)c4)c3)CC2)CC1 | 10% | 3% | 100% (active) | inactive | inactive | inactive | inactive | –
28 | Cc1ccc(Nc2c3ccccc3nc3ccc(C)cc23)cc1 | 26% | -2% | 88% (active) | inactive | inactive | inactive | inactive | –
29 | CC(=O)Nc1ccc(CN2CCc3ccc(NS(=O)(=O)c4ccc(-c5cccc(C(F)(F)F)c5)cc4)cc3CC2)s1 | 23% | 0% | 82% (active) | inactive | inactive | inactive | inactive | –
30 | Clc1cccc(C=NNc2ccnc3cc(Cl)ccc23)c1 | – | -4% | – | inactive | inactive | inactive | inactive | –
31 | COc1cc(Nc2nccc(-c3c(-c4cccc(NC(=O)c5c(F)cccc5F)c4)nn4ncccc34)n2)cc(OC)c1OC | 96% (active) | 1% | 98% (active) | inactive | inactive | inactive | – | 97% (active)
32 | CS(=O)(=O)Cc1cccc(Nc2ncc(Cl)c(Nc3cccnc3C(N)=O)n2)c1 | 56% (active) | -3% | 96% (active) | inactive | – | inactive | inactive | 97% (active)
33 | Fc1ccccc1C=NNc1ccnc2cc(Cl)ccc12 | – | -2% | – | inactive | inactive | inactive | inactive | –
34 | c1ccc2c3c([nH]c2c1)C(c1ccc2c(c1)CCO2)N(c1ncnc(N2CCN(CCCN4CCOCC4)CC2)n1)CC3 (centres undefined) | 37% | -2% | 80% (active) | inactive | inactive | inactive | inactive | –
35 | CCN(CC)CCNC(=O)c1ccc(N=Cc2c(O)[nH]c3ccc(S(=O)(=O)Cc4c(Cl)cccc4Cl)cc23)cc1 | 25% | 3% | 100% (active) | inactive | inactive | inactive | – | 56% (active)
36 | CC(C)CN1C(=O)C(c2ccc(F)c(F)c2)=C(O)C1c1ccccc1 (centres undefined) | 0% | -7% | 94% (active) | inactive | inactive | inactive | inactive | –
37 | COc1ccc(NS(=O)(=O)c2ccc(Oc3nc(C)nc4sc5c(c34)CCCC5)cc2)cc1 | 5% | -2% | 96% (active) | inactive | inactive | inactive | inactive | –
38 | Cc1ccc(-c2cnc3[nH]cc(-c4ccc(C(=O)O)c(C)c4)c3c2)cc1C | 37% | 0% | 96% (active) | inactive | inactive | inactive | inactive | –
39 | O=C(O)c1cccnc1Sc1ccc(Cl)cc1 | 5% | 3% | 100% (active) | inactive | – | inactive | inactive | 4%
40 | COc1ccc(NC(=O)c2ccc(-c3cccc(OCc4ccccc4)c3)cc2)cc1N1CCN(C)CC1 | 29% | -1% | 85% (active) | inactive | inactive | inactive | inactive | –
41 | O=c1c2cccnc2sn1-c1ccccc1 | – | 0% | – | inactive | inactive | inactive | inactive | –
42 | O=C(Nc1ccccc1)Nc1cccc(-c2nn3c(OCCN4CCCC4)cccc3c2-c2ccncc2)c1 | 30% | 4% | 102% (active) | inactive | inactive | inactive | – | 98% (active)
43 | Cc1nc2ccccc2n1C1C[C@H]2CC[C@@H](C1)N2CCC1(c2ccccc2)CCN(C(=O)Nc2ccc(C(F)(F)F)cc2)CC1 (some centres undefined) | – | -2% | – | inactive | inactive | inactive | inactive | –
44 | O=C(O)c1ccc(-c2cnc3ccc(NC4CCC(O)CC4)nn23)cc1 (centres undefined) | 9% | 3% | 98% (active) | inactive | inactive | – | inactive | 90% (active)
45 | CCN(CC)CCCC(C)Nc1nc(C=Cc2ccc(Br)cc2)nc2cc(Cl)ccc12 (centres undefined) | – | -6% | – | inactive | inactive | inactive | inactive | –
46 | NS(=O)(=O)c1cccc(N=Cc2c(O)[nH]c3ccc(S(=O)(=O)Cc4c(Cl)cccc4Cl)cc23)c1 | 1% | 4% | 92% (active) | inactive | inactive | inactive | – | 99% (active)
47 | Cn1cccc1C(=O)Nc1cccc(-c2nn3ccccc3c2-c2ccnc(Nc3ccc4c(c3)OCCO4)n2)c1 | 12% | 4% | 95% (active) | inactive | inactive | inactive | – | 27%
